Screening data deposited in PubChem BioAssay by several laboratories.
NCOA1 inh: SRC1 coactivator transcriptional activity inhibitors, primary screen, cell-based, luminescence. AID 588354, 2011. Nuclear receptor coactivator 1 (Homo sapiens), Q15788. HEK293 GAL4-SRC1 luciferase reporter. inhibition, % at 3.6 µM. 360,000 compounds, 0.12% hits;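 active means inhibition above the campaign mean plus 3 SD, with each screening campaign given its own cutoff, cut at about 60% in these data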
COUP-TFII inh: NR2F2 transcriptional activity inhibitors, primary screen, cell-based, luciferase reporter, HEK293T, luminescence. HEK293T NGFI-A luciferase reporter. inhibition, % at 8.6 µM. 370,000 compounds, 0.7% hits;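 active means inhibition above a per-plate cutoff, mean inhibition of test wells between control levels plus 3 SD, cut at about 38% in these data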;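 further: cells cotransfected with COUP-TFII expression vector driving the NGFI-A reporter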
NCOA2 inhibitor: inhibition of GAL4-SRC2 driven luciferase reporter, primary screen, SRC2 inhibitor project, cell-based, luminescence; Nuclear receptor coactivator 2 (Homo sapiens), Q15596; HEK293 GAL4-SRC2 luciferase reporter; inhibition, % at 9 µM; 370,000 compounds, 0.17% hits; AID 651957, 2012;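 active means inhibition above the mean inhibition of all tested compounds plus 3 SD, set per campaign, cut at about 52% in these data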
Gli-Sufu antag: Gli-Sufu pathway antagonists, primary screen, luciferase luminescence, Sufu-KO-LIGHT cells, uHTS; 340,000 compounds, 0.74% hits; inhibition, % at 5 µM; Sufu-KO-LIGHT fibroblasts, Gli luciferase reporter luminescence;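 active means inhibition above about 55%, limit read from the data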
NR5A2 inv ag: LRH-1 (NR5A2) inverse agonists, primary screen, cell-based, luminescence, HEK293T, StAR-luciferase reporter; Nuclear receptor subfamily 5 group A member 2 (Homo sapiens), O00482; LRH-1 transfected, 24 h; inhibition, % at 3.6 µM; 360,000 compounds, 0.13% hits;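 active means inhibition above the mean inhibition of all tested compounds plus 3 SD, cut at about 73% in these data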
SRC3 inh: SRC3 coactivator transcriptional activity inhibitors, primary screen, cell-based, luminescence. inhibition, % at 3.6 µM. Nuclear receptor coactivator 3 (Homo sapiens), Q9Y6Q9. AID 588352, 2011. HEK293 GAL4-SRC3 luciferase reporter. 360,000 compounds, 0.17% hits;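 active means inhibition above a per-campaign cutoff, the mean of all compounds plus 3 SD, cut at about 60% in these data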;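 further: higher means less SRC3-driven luciferase light from the GAL4 reporter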
Target sequence (Q9Y6Q9 whole entry, looked up, the tested form may be a part): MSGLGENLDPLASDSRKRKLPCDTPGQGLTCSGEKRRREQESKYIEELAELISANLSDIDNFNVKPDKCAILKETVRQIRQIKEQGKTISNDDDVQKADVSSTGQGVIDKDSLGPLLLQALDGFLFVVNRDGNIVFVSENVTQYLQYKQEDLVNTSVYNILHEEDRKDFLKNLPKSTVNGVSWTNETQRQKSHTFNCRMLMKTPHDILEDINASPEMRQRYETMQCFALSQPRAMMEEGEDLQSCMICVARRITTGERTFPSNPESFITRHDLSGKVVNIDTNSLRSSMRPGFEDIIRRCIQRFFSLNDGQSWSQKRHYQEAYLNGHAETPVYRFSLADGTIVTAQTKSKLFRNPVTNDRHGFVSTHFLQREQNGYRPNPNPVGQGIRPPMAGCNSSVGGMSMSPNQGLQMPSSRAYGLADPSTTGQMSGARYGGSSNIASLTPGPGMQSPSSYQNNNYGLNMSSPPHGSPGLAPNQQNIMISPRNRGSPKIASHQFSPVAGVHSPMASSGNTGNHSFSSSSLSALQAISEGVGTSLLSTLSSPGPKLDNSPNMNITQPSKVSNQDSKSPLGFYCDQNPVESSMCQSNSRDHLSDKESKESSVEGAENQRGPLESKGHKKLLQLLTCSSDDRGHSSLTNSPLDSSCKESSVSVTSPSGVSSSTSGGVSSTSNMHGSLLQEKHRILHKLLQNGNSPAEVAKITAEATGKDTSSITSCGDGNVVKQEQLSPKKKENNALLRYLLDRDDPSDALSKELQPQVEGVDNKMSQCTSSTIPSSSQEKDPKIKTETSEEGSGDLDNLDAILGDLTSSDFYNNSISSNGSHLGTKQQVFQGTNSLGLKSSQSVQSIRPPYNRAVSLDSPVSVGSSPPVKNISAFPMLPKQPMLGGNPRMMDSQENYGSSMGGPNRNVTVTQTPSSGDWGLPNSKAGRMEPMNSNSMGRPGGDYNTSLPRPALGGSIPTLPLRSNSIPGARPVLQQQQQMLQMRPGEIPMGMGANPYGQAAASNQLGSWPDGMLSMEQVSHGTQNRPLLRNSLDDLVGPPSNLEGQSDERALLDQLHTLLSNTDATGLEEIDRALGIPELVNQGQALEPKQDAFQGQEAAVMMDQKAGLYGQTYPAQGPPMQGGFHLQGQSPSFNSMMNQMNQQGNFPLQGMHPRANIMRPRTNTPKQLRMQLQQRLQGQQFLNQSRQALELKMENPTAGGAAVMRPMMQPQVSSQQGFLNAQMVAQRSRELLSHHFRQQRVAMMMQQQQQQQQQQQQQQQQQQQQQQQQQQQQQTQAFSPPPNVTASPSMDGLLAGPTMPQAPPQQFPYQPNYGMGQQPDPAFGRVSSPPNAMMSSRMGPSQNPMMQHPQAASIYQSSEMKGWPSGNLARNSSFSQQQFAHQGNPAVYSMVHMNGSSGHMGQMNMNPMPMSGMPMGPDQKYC
A number is an active result; 0 = inactive; - = no result given. Shown are actives, neighbours in structure and some others; about 1.3% of the full set was active somewhere.

SMILES | NCOA1 inh | COUP-TFII inh | NCOA2 inhibitor | Gli-Sufu antag | NR5A2 inv ag | SRC3 inh
O=C(Nc1cccc(C(F)(F)F)c1)OCCCN1CCC2(CCC(c3ccccc3)CC2)C1=O (stereo unspecified) | - | 0 | 0 | - | - | -
O=C(COc1ccc(S(=O)(=O)NC2CCCCC2)cc1)N1CCN(c2cccc(Cl)c2)CC1 | 0 | 57.2 | 0 | 0 | 0 | 0
O=C1c2cccc3cc([N+](=O)[O-])cc(c23)C(=O)N1CCN1CCCC1 | 0 | 0 | 0 | 75 | 76 | 0
O=C1C(Nc2ccccc2)=C(N2CCCCC2)C(=O)c2ccccc21 | 0 | 0 | 0 | 0 | 93 | 68
CC(=NNC(=S)Nc1ccc(C)cc1)c1ccccn1 | 70.4 | 0 | 0 | 0 | 0 | 67.7
Cc1ccc(C(=O)C(c2ccccc2)N2Cc3ccccc3C2=N)cc1 (stereo unspecified) | 0 | - | - | 55.7 | 0 | 0
C=CCN1[C@@H](Cc2ccccc2)COc2cccc(N3CCCC3)c2S1(=O)=O | - | 0 | 0 | - | - | -
NC(=O)C1CCN(c2nc(-c3ccc(OCc4ccccc4)cc3)cs2)CC1 | - | 0 | - | - | - | -
COc1cccc(/C=C2/SC(=S)N(CCCC(=O)Nc3ccc(O)cc3)C2=O)c1 | 0 | 0 | 53 | 0 | 0 | 0
CCCCOCCCNC(=O)C[C@H]1C[C@@]2(C(=O)OC)C(=C[C@H](C(C)(C)C)O[C@@H]2C)N(Cc2ccc(Cl)cc2Cl)C1=O | - | 0 | 0 | - | - | -
COc1ccc(OC)c(NC(=O)CSc2ncnc3c2cnn3-c2ccccc2Cl)c1 | 0 | - | - | 75.6 | 0 | 0
COC(=O)[C@]12C[C@H](CC(=O)N3CCOCC3)C(=O)N(Cc3ccco3)C1=C[C@H](C(C)(C)C)O[C@@H]2C | - | 0 | 0 | - | - | -
NC(=O)c1cc2ccncc2c2ccccc12 | 81.5 | 0 | 56.3 | 0 | 0 | 64.9
Nc1nc(N)c2c(ccc3c2ccn3Cc2cccc([N+](=O)[O-])c2)n1 | 64.6 | 0 | 0 | - | 0 | 64.4
CC(=NNC(=S)N(Cc1ccccn1)Cc1ccccn1)c1cnccn1 | 0 | 0 | 0 | 90 | 0 | 0
C/C(=N\NC(=O)c1cccc2ccccc12)c1ccccn1 | 0 | 0 | 0 | 79.9 | 0 | 0
C[C@@H](CO)N(Cc1cn(Cc2ccccc2)nn1)S(=O)(=O)c1ccccc1Br | - | 0 | 0 | - | - | -
C/C(=N\NC(=O)c1ccccc1Cl)c1ccccn1 | 0 | 0 | 0 | 63.5 | 0 | 0
CCCCCCCOC(=O)C[N+](C)(C)CCOC1CC2CCC1(C)C2(C)C (stereo unspecified) | 0 | 0 | 0 | 82 | 0 | 0
CCn1c(=O)n(CC)c2cc(N3CCCC3)c(NC(=O)c3cccc(C)c3)cc21 | 0 | 0 | 0 | 0 | 0 | 0
COc1cccc(/C=C2\CC3(OC(=O)c4cccc(F)c4)CCCN2C3)c1 (stereo unspecified) | - | 0 | 0 | - | - | -
C=C1C(O)[C@@H]2O[C@]3(CC[C@H](/C=C/C(C)[C@@H]4CC(C)=CC5(O[C@H](C[C@@](C)(O)CO)CCC5O)O4)O3)CC[C@H]2O[C@@H]1C(O)CC(C)[C@H]1OC2(CCCCO2)CCC1C (stereo partly specified) | - | - | - | 63 | - | -
O=C(CCl)N1N=C(c2cccs2)CC1c1ccco1 (stereo unspecified) | 0 | 0 | 60.1 | 0 | 0 | 0
CCOC(=O)c1csc(NC(=O)C2CCCN(S(=O)(=O)c3cccs3)C2)n1 (stereo unspecified) | - | 0 | 0 | - | - | -
C/C(=N\NC(=O)c1cc(-c2cccs2)nc2ccccc12)c1ccccn1 | 0 | 0 | 0 | 93.5 | 0 | 0
O=C(c1ccc(F)cc1F)N(Cc1ccccn1)CC1CCCO1 (stereo unspecified) | - | 0 | 0 | - | - | -
C=C1[C@@H](O)[C@@H]2O[C@]3(CC[C@H](/C=C/[C@@H](C)[C@@H]4CC(C)=CC5(O[C@H](C[C@@](C)(O)C(=O)OC)CC[C@H]5O)O4)O3)CC[C@H]2O[C@@H]1[C@@H](O)C[C@H](C)[C@H]1OC2(CCCCO2)CC[C@H]1C (stereo partly specified) | - | - | - | 90 | - | -
